{"source": "PubChem BioAssay (NCI)", "note": "About 83,000 compounds went through this panel and 20% of them were active in at least one assay; those are over-represented in the sample as a whole.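 How to read the values: 0–100, growth inhibition (40 = 60% inhibited); 0, no net growth; -100 to 0, cell death (-40 = 40% of starting cells died; -100 = all dead).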 A number with no mark means an inactive call. The source made the active and inactive calls. How the source made its calls: active means growth percent below 10; inactive means the rest.", "data": [{"test_system": "NCI-H460 lung", "assay": "NCI-60 one-dose screen, 48 h (100 = growth as untreated, 0 = no growth, -100 = all killed)", "conditions": "10 µM unless noted", "values": [{"smiles": "CN(C)CCC(=O)C1CC1", "growth": "103%"}, {"smiles": "COc1cc(/C=C2\\C(=O)N(CCCOc3cc(O)c4c(=O)cc(-c5ccccc5)oc4c3)c3ccccc32)cc(OC)c1O", "growth": "89.4%"}, {"smiles": "Cc1c2ccccc2nc2cc3c(cc12)[C@H]1CC[C@]2(C)C(=O)CC[C@H]2[C@@H]1CC3", "growth": "97.3%"}, {"smiles": "COc1ccc(C(=O)/C=C/c2ccccc2)cc1S(N)(=O)=O", "growth": "53.6%"}, {"smiles": "Cc1ccc(OCCOCCOCCOc2ccc(C)n(O)c2=S)c(=S)n1O", "growth": "17.3%"}, {"smiles": "S=c1ccnc[nH]1", "growth": "105%"}, {"smiles": "O=C(Oc1ccc2c(c1)sc1nc(-c3ccccc3)[nH]c(=O)c12)C(F)(F)F", "growth": "13%"}, {"smiles": "Cc1cccc(-c2nc(C(C)C)sc2-c2ccnc(NCCCNS(=O)(=O)c3ccc(Cl)cc3)c2)c1", "growth": "70.1%"}, {"smiles": "CN(C)CCC(CCN(C)C)(C(=O)O)c1ccccc1", "growth": "104%"}, {"smiles": "CC1=C2[C@@H](CC1)[C@]1(C)O[C@@](C3CCNCC3)(C[C@H]1OC(=O)CO)[C@H]2OC(=O)/C=C/c1ccccc1", "growth": "94.1%"}, {"smiles": "COc1ccc2c(O)c(/C=C3\\N=Nc4ncccc43)oc2c1C[C@@H]1CCNC[C@H]1F", "growth": "-51.2% (active)"}, {"smiles": "CC1(C)CC[C@]2(CO)CC[C@]3(C)[C@](O)([C@H](O)C[C@@H]4[C@@]5(C)CCCNC(C)(C)[C@@H]5CC[C@]43C)[C@@H]2C1", "growth": "88.8%"}, {"smiles": "Cc1ccccc1N1CCN(C(=S)c2ccccc2)CC1", "growth": "92.4%"}, {"smiles": "C1CCC(N2CN3c4nonc4N4CN(C5CCCCC5)CN5c6nonc6N(C2)C3C45)CC1", "note": "(stereo unspecified)", "growth": "99.4%"}, {"smiles": "COc1ccc(/C=N/Nc2c3ccccc3nc3ccccc23)cc1", "growth": "99.5%"}, {"smiles": "Cc1nc2sc(C(=O)Nc3ccccn3)c(N)c2cc1C(C)O", "note": "(stereo unspecified)", "growth": "80.2%"}, {"smiles": "COc1ccc(C/C(C)=C(\\c2ccc(Cl)cc2)c2ccc(OCCCN(C)C)cc2)cc1", "growth": "56.6%"}, {"smiles": "CC1(C)CC[C@]23CC[C@]4(C)[C@H](CC[C@@H]5[C@@]6(C)C/C(=C/O)C(=O)C(C)(C)[C@@H]6CC[C@]54C)[C@H]2[C@H]1OC3", "growth": "107%"}, {"smiles": "Nc1ccc(Br)cc1C(F)(F)F", "growth": "111%"}, {"smiles": "Cc1oc(-c2ccc(Cl)cc2)nc1C1=NN(C(=O)c2ccncc2)C(c2ccccc2)C1", "note": "(stereo unspecified)", "growth": "98.6%"}, {"smiles": "CCN(CC)CCOc1ccc(Nc2ncc3cc(-c4c(Cl)cccc4Cl)c(=O)n(CCOC)c3n2)cc1", "growth": "3.65% (active)"}, {"smiles": "COc1ccc(Oc2ccc(/C=C/C(=O)c3ccc(OC)c(OC)c3)cc2)cc1", "growth": "93.9%"}, {"smiles": "C=CC(CC(c1ccccc1)(c1ccccc1)c1ccccc1)N(CC)CC", "note": "(stereo unspecified)", "growth": "62.6%"}, {"smiles": "CC[C@@H](C(=O)[C@@H](C)[C@@H](O)[C@H](C)[C@@H]1O[C@@H]([C@@H](CC)C(=O)ONC(=O)c2ccccc2O)CC[C@@H]1C)C1O[C@]2(C=CC(=O)[C@]3(CC[C@@](C)([C@H]4CC[C@](O)(CC)[C@H](C)O4)O3)O2)[C@H](C)C[C@@H]1C", "note": "(stereo partly specified)", "growth": "33.5%"}, {"smiles": "C[C@H](c1nc2ccc(C#N)cc2[nH]1)[C@H]1CC[C@H]2[C@@H]3CCC4=CC(=O)CC[C@]4(C)[C@H]3CC[C@]12C", "growth": "64%"}, {"smiles": "COc1ccc2[nH]cc(-c3nonc3-c3c[nH]c4ccc(Br)cc34)c2c1", "growth": "8.13% (active)"}, {"smiles": "O=C(NCCN1CCOCC1)OCc1ccc2c(Cl)cc(Cl)c(O)c2n1", "growth": "63.7%"}, {"smiles": "COc1cccc(-c2cn3nc(-c4cn(C)c5ccccc45)sc3n2)c1", "growth": "101%"}, {"smiles": "NS(=O)(=O)c1ccc(C(=O)NN2C(=O)c3ccccc3C2=O)cc1", "growth": "112%"}, {"smiles": "CC(C)=CC(=O)N[C@H]1CC[C@]2(C)C3CC[C@]4(C)C(C(C)N(C)C)=CCC4C3CCC2[C@H]1O", "note": "(stereo partly specified)", "growth": "18.6%"}, {"smiles": "CCCn1c(=S)sc2c(NNC(C)=O)nc(C)nc21", "growth": "101%"}, {"smiles": "Cc1nc(N/N=C/c2cn(-c3ccccc3)nc2-c2cc3ccccc3oc2=O)sc1N=Nc1ccccc1", "growth": "99.7%"}, {"smiles": "O=C(Nc1ncc(Cc2ccccc2)s1)c1sc2ccccc2c1Cl", "growth": "8.39% (active)"}, {"smiles": "COc1cc(/C=C/C(=O)c2cc(OC)c(OC)c(OC)c2)ccc1Oc1nc2c(c(=O)n(C)c(=O)n2C)n1C", "growth": "-5.25% (active)"}, {"smiles": "NC(=O)c1ccccc1OCC(=O)Nc1ccc(Cl)c(Cl)c1", "growth": "100%"}, {"smiles": "CCOC(=O)c1c(C)nc2ccccc2c1/C=C/c1ccc(F)cc1", "growth": "81.7%"}]}]}
